Assay results published in PubChem BioAssay AID1259415 (National Center for Advancing Translational Sciences (NCATS), 2018).
The campaign covered roughly 410,000 compounds. About 18,000 (4.4%) were called active. About 7% were inconclusive and are not listed. Shown is part of a subset that was picked to be rich in actives. A number with no mark means an inactive call. Cut-off read from the data, not from the text of the source: active = activity change below about -60%; inconclusive = no clear call, values can overlap the other calls; inactive = above about -39%.

Experiment: qHTS Assay for inhibitors of the human cytomegalovirus (HCMV)
Conditions: HFF cells, HCMV-luciferase reporter, 72 h; at 57.5 µM; hits give low values
Summary of the method: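 Two compound doses tested in HFFs infected with HCMV-luciferase, MOI 1 PFU/cell, 72 h at 37C. Lysate luminescence read with OneGlo; data normalized against buffer-only and 10uM Salinomycin inhibitor controls.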
% is set by controls: 0 for no effect and ±100 for the full control effect.

Row | SMILES | activity change, negative = inhibition
1 | COc1ccc(C(=O)COC(=O)c2c(C)noc2C)cc1Cl | -19.5%
2 | Cc1ccc(-c2cnc(C3CC3)o2)cc1S(=O)(=O)Nc1cccc(C)c1C | -35%
3 | CCCN(CCC)S(=O)(=O)c1ccc(C(=O)Nc2sc3c(c2C(=O)OC)CCN(CC)C3)cc1 | -35.8%
4 | CC(=O)Nc1c(-c2ccc(C)cc2)nc2ccc(Cl)cn12 | 7.31%
5 | COc1cccc(NC(=O)c2ccccc2N(Cc2ccccc2)S(C)(=O)=O)c1 | -6.12%
6 | COc1ccc(Cl)cc1NC(=O)CCC(=O)c1ccc(C)cc1 | -19.2%
7 | Cc1ccc(-c2nnc(SCC(=O)NCc3ccccc3)nc2-c2ccc(C)cc2)cc1 | -16.5%
8 | CCCCN1C(=O)c2[nH]nc(-c3ccccc3O)c2C1c1cccc(OCc2ccccc2)c1 (stereo not drawn) | -19%
9 | O=[N+]([O-])c1cc(-c2nc(-c3ccccc3)no2)ccc1NCc1ccco1 | 82.5%
10 | c1c2c(cc3sc(N4CCCCC4)nc13)OCCO2 | -64.2% (active)
11 | CC(=O)Nc1ccc(NC(=O)C2CCCN(S(=O)(=O)c3ccc4c(c3)CCCC(=O)N4)C2)cc1 (stereo not drawn) | 20.2%
12 | Cc1ccccc1NC(=O)COC(=O)c1cc(C)n(C2CC2)c1C | -2.16%
13 | COc1ccc(/C=C2/C(=O)N(c3ccccc3)N=C2C)c(OC)c1 | 67.9%
14 | Cc1ccc(C)c(N2CCN(C(c3ccccc3)c3nnc(-c4ccccc4)o3)CC2)c1 (stereo not drawn) | 20.2%
15 | Cc1ccc(Cl)cc1-n1ncc2c(N3CCC(C(N)=O)CC3)ncnc21 | -7.89%
16 | C=CCSc1nsc(NC(=O)Nc2cccc(C(C)=O)c2)n1 | -101% (active)
17 | COc1cc(NC(=O)c2cc([N+](=O)[O-])ccc2Br)ccc1NC(=O)c1ccco1 | -60.9% (active)
18 | Cc1ccc(-n2c(SCC(=O)Nc3ncc(Cl)cc3Cl)nc3ccccc32)cc1 | -98.7% (active)
19 | CCCCC12CN3CC(C)(CN(C1)C3c1ccc(O)c(OC)c1)C2=O (stereo not drawn) | 4.32%
20 | O=C(CS(=O)(=O)c1cccc2nsnc12)N1CCN(c2cccc(Cl)c2)CC1 | -13.3%
21 | C[C@H](CO)N1C[C@H](C)[C@@H](CN(C)C(=O)Nc2ccccc2F)OCc2cn(nn2)CCCC1=O | -6.88%
22 | O=C(CC(O)(C(F)(F)F)C(F)(F)F)Nc1ccc(Cl)c(Cl)c1 | -103% (active)

Row | SMILES | activity change, negative = inhibition
23 | CCC(=O)N1c2ccccc2CC1C(=O)N1CCN(c2ccccc2)CC1 (stereo not drawn) | 2.26%
24 | CCOc1cc2[nH]c(=O)n(Cc3ccc(C(=O)NCCN(CC)CC)cc3)c(=O)c2cc1OCC | -5.64%
25 | CCOc1ccc(NC(=O)CN(Cc2ccccc2)S(=O)(=O)c2ccc(Cl)cc2)cc1 | 2.3%
26 | CN1CCC(N(C)C(=O)c2ccc(Cl)c(S(=O)(=O)Nc3ccc(Cl)cc3)c2)CC1 | -3.23%
27 | Cc1ccc(S(=O)(=O)NCCC(=O)OCC(=O)N(C)c2ccccc2)cc1 | 2.56%
28 | CCOC(=O)N1CCN(C(=O)CSc2nc(C)nc3c2c(=O)n(C)c(=O)n3C)CC1 | -22.5%
29 | O=C(c1ccc(C(F)(F)F)cc1)N1CCC(c2nc(-c3ccc(S(=O)(=O)N4CCCC4)cc3)no2)CC1 | -39.7%
30 | CCOC(=O)C1CCN(C(=O)Nc2cccc(OC)c2)CC1 | 5.16%
31 | CCOC(=O)Nc1ccc2c(c1)N(C(=O)CN1CCN3CCCC3C1)c1ccccc1CC2 (stereo not drawn) | 74.9%
32 | Cc1cccn2c(=O)c(C(=O)NC(C)c3ccccc3)cnc12 (stereo not drawn) | -18.5%
33 | C[C@H]1Cn2cnc(C(=O)N[C@@H](Cc3c[nH]c4ccccc34)C(=O)OC(C)(C)C)c2C(=O)N1 | 16%
34 | CC(C)Oc1ccc(/C=N/NC(=O)c2nnn(-c3nonc3N)c2CN(C)C2CCCCC2)cc1 | 7.96%
35 | COC(=O)c1ccc(S(=O)(=O)c2ccc(C(=O)OC)s2)s1 | 23.7%
36 | O=S(=O)(NCC1CN(S(=O)(=O)c2ccc3c(c2)OCCO3)C1)c1c(F)cccc1F | -3.7%
37 | CC(=O)Nc1ccc(NC(=O)CCCNC(=O)c2ccc(Cl)cc2)cc1 | -21.3%
38 | COCCn1c(CCC(=O)Nc2cc(C)ccc2C)nc2cccnc21 | 5.25%
39 | Cc1ccc(OCC(=O)Nc2ccc(NC(=O)c3cccs3)cc2)c(C)c1 | -90.8% (active)
40 | COc1ccc2c(c1OC)C(=O)OC2Nc1nc(-c2ccccc2)cs1 (stereo not drawn) | -104% (active)
41 | CC(=O)N/C(=N/c1nc(C)cc(C)n1)Nc1ccc(F)cc1F | -32.1%
42 | CC(=O)NC(Cc1ccc(F)c(F)c1)C(=O)NC1CCN(c2nnnn2-c2ccccc2)CC1 (stereo not drawn) | -16%
43 | CCOc1ccc(NC(=O)Cn2c(C)ccc(C#N)c2=O)cc1 | -3.22%
44 | COc1ccc(-c2cc(C(F)(F)F)n3nc(-c4ccccc4)cc3n2)cc1OC | -15.9%

Row | SMILES | activity change, negative = inhibition
45 | CCOC(=O)c1[nH]c(C)c(CCC(=O)N2CCN(c3ccccc3)CC2)c1C | -11%
46 | Cc1ccc(CS(=O)(=O)CCC(=O)NC2CC2)cc1 | -21.8%
47 | COc1ccccc1N(CC(=O)N1CCCCC1)S(=O)(=O)c1ccccc1 | -0.178%
48 | CCOc1ccc(NC(=S)NC(=O)/C=C/c2ccc(OC)cc2)c([N+](=O)[O-])c1 | 40.2%
49 | CC(C)OC(=O)c1sc2nc3c(cc2c1N)C(=O)CCC3 | 45.7%
50 | O=C(Oc1cccc(C(=S)N2CCOCC2)c1)c1cccc(Cl)c1 | -4.94%
51 | O=C(Cn1ncn2nc(-c3cccs3)cc2c1=O)NCc1cccc(Br)c1 | 12.3%
52 | COc1cccc(N2CCN(CC(=O)Nc3ccnn3C3CCCC3)CC2)c1 | -60.5% (active)
53 | COc1cccc(-n2c(SCC(=O)c3c[nH]c4ccccc34)nc3ccccc3c2=O)c1 | -93.8% (active)
54 | O=C(CSc1nn(-c2ccc(F)cc2)c(=S)s1)NC1CCS(=O)(=O)C1 (stereo not drawn) | -34.3%
55 | O=C1C=C(c2cccc(Cl)c2O)C[C@@H](c2ccc(F)cc2)C1 | 15.9%
56 | COc1ccc(Nc2cc(C(=O)NCCCN(C)c3ccccc3)c3ccccc3n2)c(OC)c1 | -2.95%
57 | N/C(=N\OC(=O)N1c2ccccc2Sc2ccccc21)c1ccc(Br)cc1 | -63.7% (active)
58 | Cc1ccc([C@H]2C[C@H](O)[C@@H](n3cc(COC(=O)c4ccccc4)nn3)CN2C(=O)C2CCCCC2)cc1 | 1.46%
59 | COc1cc(CNCCSc2nnnn2C)ccc1OCc1c(F)cccc1Cl | -60.3% (active)
60 | CCOc1ccccc1C(=O)Nc1ccc2c(c1)N(C)C(=O)c1ccccc1S2 | 5.48%
61 | COc1ccc(N2CCN(C(=O)CSCc3nc(-c4ccccc4Cl)oc3C)CC2)cc1 | -81.2% (active)
62 | COc1cccc(-n2ccn(CC(=O)NCc3ccc(C)cc3)c(=O)c2=O)c1 | -17.1%
63 | CCOc1ccc(CCNC(=O)COC(=O)CCS(=O)(=O)c2ccc(C)cc2)cc1OCC | 55.9%
64 | CN(C(=O)COC(=O)CNC(=O)C12CC3CC(CC(C3)C1)C2)c1ccccc1 | 5.66%
65 | CC(=O)N1C[C@@H](CO)[C@@H](N(C)C(=O)c2ccco2)C[C@H]1c1ccccc1 | -4.23%
66 | Cc1cc(C(=O)NC2CC(C)(C)Cc3c2cnn3-c2ccccc2)n[nH]1 (stereo not drawn) | -4.62%

Row | SMILES | activity change, negative = inhibition
67 | COc1cc2nc(SCC(=O)Nc3ccccc3F)n3nc(-c4ccccc4)nc3c2cc1OC | -6.09%
68 | COc1cccc(-c2nc(S(=O)(=O)c3ccc(C)cc3)c(NCc3ccccc3)o2)c1 | 2.24%
69 | CCOc1cc(/C=N/NC(=O)c2cccc(S(=O)(=O)N3CCOCC3)c2)ccc1OCC(=O)N(C)C | -10.8%
70 | c1ccc2c(c1)C(=NC1CCCCC1)NC2=NC1CCCCC1 | -38.8%
71 | COc1ccc2c(Sc3ccc(C)cc3)c(C(=O)NC(C)c3ccccc3)[nH]c2c1 (stereo not drawn) | -4.72%
72 | CN(C)Cc1c(O)ccc2c(=O)c(-c3ccccc3Cl)coc12 | 14.6%
73 | O=[N+]([O-])c1ccc(C(S(=O)(=O)Cc2ccccc2)S(=O)(=O)Cc2ccccc2)cc1 | -20.9%
74 | O=C(CSc1ccc(/C=N/NC(=O)c2cccc(F)c2)o1)Nc1ccccc1 | -21.6%
75 | O=C(N/N=C/c1cccnc1)c1cc2ccccc2cc1O | -98% (active)
76 | CC1(C)CC(N2CCN(C(c3ccccc3)c3ccccc3)CC2)=CC(=[N+]2CCCCC2)C1 | -98.5% (active)
77 | Cc1ccc(C)c(NC(=O)CSC2=Nc3ccccc3N=C(c3ccc(F)cc3)C2)c1 | 22.5%
78 | COc1ccccc1CNC(=O)COC(=O)c1sc(C)nc1C | -2.84%
79 | Cc1[nH]c2ccccc2c1C(=O)COC(=O)c1c(-c2ccccc2)noc1C | -67.3% (active)
80 | CC(C)c1ccc2oc(-c3cc(NC(=O)c4cccs4)ccc3Cl)nc2c1 | -18.9%
81 | O=C(NCCCN1CCN(c2cccc(Cl)c2)CC1)c1nnc(Cc2ccc(F)cc2Cl)o1 | -14.1%
82 | COc1cc(NC(=O)c2ccccc2NS(=O)(=O)c2ccc(Cl)s2)cc(OC)c1 | -99.7% (active)
83 | CC1CCCCN1S(=O)(=O)c1ccc(F)c(C(=O)Nc2ccccc2C(F)(F)F)c1 (stereo not drawn) | 11%
84 | O=C(NCCc1ccc(C(F)(F)F)cc1)c1ccc2c(c1)OCO2 | -38.1%
85 | CCCNC(=O)C[C@@H]1CC[C@@H]2[C@H](COC[C@H](O)CN2C(=O)c2cc(Cl)cc(Cl)c2)O1 | -17.8%
86 | COc1ccccc1CNC(=O)CCn1c(=O)c2ccccc2n(CC(=O)Nc2cccc(Cl)c2)c1=O | -39.6%
87 | COc1cc(C(=O)N(Cc2ccc(C(C)C)cc2)C2CCS(=O)(=O)C2)cc(OC)c1OC (stereo not drawn) | 11.7%
88 | Cc1oc2c(c1C(=O)N1CCOCC1)C(=O)c1ccccc1C2=O | -101% (active)
